Experiment [1] addresses Cytochrome P450 3A4 (Homo sapiens) (UniProt P08684). The experiment in a line: qHTS Assay for Inhibitors and Substrates of Cytochrome P450 3A4 (AID 884). Further: on the % scale 0 is the no-effect control and ±100 the full control effect; nearly all actives have a fitted effect of over 50% in size. The gist of the method: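 20 nM human CYP3A4 with 25 uM Luciferin-PPXE (at KM) in 200 mM KPO4, preincubated 10 min with compound; NADPH regeneration started a 60 min RT reaction. Luciferin detected by luminescence, normalized to 57 uM ketoconazole as full inhibition.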

Experiment [2] concerns the target Peroxisome proliferator-activated receptor gamma (Homo sapiens) (UniProt P37231). Briefly: qHTS assay for small molecule agonists of peroxisome proliferator-activated receptor gamma signaling (AID 588536; active means well fitted curve in the direction sought with a large enough effect in the signal ratio, with a control signal flat, not every such curve was filed as active; the % refers to the signal ratio;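 further: 0% = DMSO basal wells and 100% = rosiglitazone at 2 µM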). The gist of the method: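 HEK293 UAS-bla reporter line, 1% charcoal/dextran FBS; titration, 16 h, 37 C; CCF4 loading 2 h RT; fluorescence 460/530 nm. Normalized to rosiglitazone 2 uM = 100%, DMSO = 0%.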

The nature of experiment [3]: qHTS assay for small molecule antagonists of retinoid X receptor alpha signaling (AID 588546; active means well fitted inhibition curve with a large enough effect in the signal ratio, with a control signal flat, not every such curve was filed as active; the % refers to the signal ratio;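 further: cells stimulated with 9-cis-retinoic acid as agonist; on the % scale 0 is the no-effect control and ±100 the full control effect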). To be noted: HEK293T RXRa-UAS-bla, beta-lactamase ratio, antagonist mode; measured here: W530 green channel, cytotoxicity proxy. The gist of the method:
(§1)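 Beta-lactamase reporter inhibition, read as CCF4 fluorescence ratio (ex 405, em 460/530 nm) after 2 h at RT. HEK293T UAS-bla cells, 2500/well, were stimulated with 9-cis-RA at 500 or 100 nM final alongside test compound for 18 h at 37 C.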

The target in experiment [4] is Retinoic acid receptor RXR-alpha (Homo sapiens) (UniProt P19793). Described as above. Particulars: HEK293T RXRa-UAS-bla, beta-lactamase ratio, antagonist mode. Summed up:
as §1

The nature of experiment [5]: qHTS assay for environmental chemicals that activate the Aryl hydrocarbon Receptor (AhR) signaling pathway (AID 651777). Further: % of control where 0% means no effect; nearly all actives have a fitted effect of over 15% in size. To be noted: 1A2-DRE human hepatoma cells, luciferase, 24 h; activation: stronger effect = higher value. The gist of the method:
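1A2-DRE human hepatoma reporter line; 1,200 cells/well; cmpd or DMSO 24 h, 37 C/5% CO2; One-Glo 30 min RT; luciferase lum.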
A general note: qHTS replaces the single test concentration by a dilution series.

Experiment [6] can be described thus: qHTS assay for small molecule agonists of the antioxidant response element (ARE) signaling pathway measured by Nrf2-dependant transcriptional activity (AID 720636; active means well fitted curve in the direction sought with a large enough effect in the repeat runs; an effect the other way counts as inactive or inconclusive;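 further: HepG2 cells with an ARE-driven luciferase reporter; % of control where 0% means no effect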). Summed up: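 Cells: ARE-luc HepG2 with Nrf2-responsive luciferase. Medium contained 1% dialyzed FBS. Compound exposure lasted 16 hr at 37 C and 5% CO2, followed by ONE-Glo luciferase detection.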

The nature of experiment [7]: qHTS assay for small molecule agonists of the antioxidant response element (ARE) signaling pathway measured by Nrf2-dependant transcriptional activity - cell viability counter screen (AID 720653; active means well fitted curve in the direction sought with a large enough effect in the repeat runs; an effect the other way counts as inactive or inconclusive; further: on the % scale 0 is the no-effect control and ±100 the full control effect). Particulars: ARE-bla HepG2 viability, CellTiter-Glo ATP luminescence, 16 h; max response: stronger effect = lower value. Summed up:
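ARE-bla HepG2 cells treated with compounds for 16 h at 37C; this counter screen measures viability as intracellular ATP by CellTiter-Glo luminescence after 30 min at room temperature.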

A short description of experiment [8]: qHTS assay for cell viability of the p53RE-bla HCT-116 cell line (AID 743292). Further: on the % scale 0 is the no-effect control and ±100 the full control effect; nearly all actives have a fitted effect of over 55% in size. Summed up:
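HCT-116 p53RE-bla cells seeded 4,000/well; 5 h at 37 C; compound (DMSO) added; 16 h at 37 C; CellTiter-Glo added, 30 min RT; luminescence read.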

The target in experiment [9] is Glutathione peroxidase 1 (Homo sapiens) (UniProt P07203). Briefly: Primary qHTS Assay for Inhibitors of Recombinant Selenoprotein Glutathione Peroxidase 1 (GPX1) (AID 1845191). Further: nearly all actives have a fitted effect of over 65% in size. On activity, negative = inhibition: on the % scale 0 is the no-effect control and ±100 the full control effect. The gist of the method:
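GR-coupled assay: compounds preincubated 30 min at room temperature with GPX1, then reaction started with CHP; final 10 nM GPX1, 1 mM GSH, 0.5 mM CHP, 0.5 mM NADPH, 100 nM GR, 0.01% BSA, pH 7.5 Tris buffer. NADPH fluorescence (340/450 nm) read at 0 and 15 min.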

Experiment [10] addresses Phospholipid hydroperoxide glutathione peroxidase GPX4 (Homo sapiens) (UniProt P36969). Briefly: Primary qHTS Assay for Inhibitors of Recombinant Selenoprotein Glutathione Peroxidase 4 (GPX4) (AID 1845192). Further: nearly all actives have a fitted effect of over 65% in size. The gist of the method:
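GR-coupled assay: recombinant GPX4 preincubated 30 min with compound at room temperature; final 200 nM GPX4, 1 mM GSH, 0.5 mM cumene hydroperoxide, 0.5 mM NADPH, 100 nM GR, 0.01% BSA, pH 7.5 Tris. NADPH fluorescence (340/450 nm) read at 0 and 15 min.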

Experiment [11] in a line: qHTS drug screen for cell cycle checkpoint inhibitors in PARPi-resistant BRCA-mutant ovarian cancer cell lines. (AID 1963452; calls by dose curve). Particulars: PEO1/OlaR viability, CellTiter-Glo luminescence, 96 h, stronger effect = lower value. Summed up: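 PEO1, PEO4 and PEO1/OlaR ovarian cancer cells, 600 per well, exposed 96 h at 37C to a dilution series. Viability read by CellTiter-Glo luminescence, normalized to DMSO and empty wells; activity summarized as Z-AUC.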

For experiment [12], the target named is Luciferin 4-monooxygenase (Photinus pyralis) (UniProt P08659). The experiment in a line: Biochemical firefly luciferase enzyme assay for NPC (AID 624030).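 Further: purified P. pyralis luciferase at 10 nM with luciferin and ATP substrate; 0% = DMSO and -100% = full luciferase inhibition by PTC124 control; nearly all actives have a fitted effect of over 70% in size.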 The gist of the method:
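Purified P. pyralis luciferase at 10 nM in 50 mM Tris Acetate (final), luminescence read within 5 minutes of enzyme addition to compounds. Activity normalised to PTC124 versus DMSO; concentration-response curves classed by r2, magnitude and activity.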

A short description of experiment [13]: qHTS profiling for inhibitors of Plasmodium falciparum proliferation (AID 504749).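 Further: 0% = DMSO vehicle and full inhibition = artemisinin control; nearly all actives have a fitted effect of over 60% in size.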 Particulars: P. falciparum in erythrocytes, SYBR Green DNA, 72 h; at 28.7 µM (top of the series); parasite line B. The gist of the method: (§2)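 P. falciparum-infected erythrocytes (0.3% parasitemia, 2.5% hematocrit) incubated with compound 72 h at 37 C, 5% CO2. Parasite DNA detected by SYBR Green after lysis, overnight at room temperature; normalised to 0.29 uM artemisinin and DMSO.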

The subject of experiment [14] is CP192. The experiment is described as above. To be noted: P. falciparum in erythrocytes, SYBR Green DNA, 72 h; series mostly up to 28.7 µM. Summed up:
as §2

For experiment [15], the system named is CP262. The description is as above. Particulars: P. falciparum in erythrocytes, SYBR Green DNA, 72 h; series mostly up to 28.7 µM. Summed up:
as §2

In experiment [16] the test system is CP269. The description is as above. Particulars: P. falciparum in erythrocytes, SYBR Green DNA, 72 h; series mostly up to 28.7 µM. Summed up: as §2
For experiment [17], the system named is CP291. The description is as above. Particulars: P. falciparum in erythrocytes, SYBR Green DNA, 72 h; series mostly up to 28.7 µM. The gist of the method: as §2
Experiment [18] deals with CP305. The description is as above. Particulars: P. falciparum in erythrocytes, SYBR Green DNA, 72 h; series mostly up to 28.7 µM. Summed up: as §2
Experiment [19] has as its system CP329. The experiment is described as above. Particulars: P. falciparum in erythrocytes, SYBR Green DNA, 72 h; series mostly up to 28.7 µM. Summed up:
as §2

The test system of experiment [20] is GB4. Described as above. To be noted: P. falciparum in erythrocytes, SYBR Green DNA, 72 h; series mostly up to 28.7 µM. Summed up: as §2
Where [21] appears, read: measured here: PEO1 parental Z-AUC.

Where “and” joins values, the source holds several entries; their conditions need not be identical. Identical values can stand only once. Results filed as inconclusive are left out. Calls of active or inactive are those of the source. Unless noted, the call rests on the fitted dose curve; in most records, active means well fitted curve in the direction sought with a large enough effect; inconclusive means small, poorly fitted or top-dose-only effect, or another doubt; inactive means no such curve, though single readings can be large; an effect the other way counts as inactive or inconclusive. Bridge positions count the residues as written; N and C are the ends. Square brackets hold non-standard residues; d marks the D form. Peptide text beside a SMILES is read from it. * marks the point of attachment. Octanoyl(6-Me) = CCC(C)CCCCC(=O)*; Dab = NCC[CH](N)C(=O)O

Chain of Phospholipid hydroperoxide glutathione peroxidase GPX4 (Homo sapiens) (P36969 whole entry, looked up): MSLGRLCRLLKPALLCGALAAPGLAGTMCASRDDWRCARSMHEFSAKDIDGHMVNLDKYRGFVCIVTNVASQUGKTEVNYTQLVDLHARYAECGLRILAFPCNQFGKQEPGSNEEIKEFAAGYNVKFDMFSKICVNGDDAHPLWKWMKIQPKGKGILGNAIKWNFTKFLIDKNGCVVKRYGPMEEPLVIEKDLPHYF
Chain of Glutathione peroxidase 1 (Homo sapiens) (P07203 whole entry, looked up): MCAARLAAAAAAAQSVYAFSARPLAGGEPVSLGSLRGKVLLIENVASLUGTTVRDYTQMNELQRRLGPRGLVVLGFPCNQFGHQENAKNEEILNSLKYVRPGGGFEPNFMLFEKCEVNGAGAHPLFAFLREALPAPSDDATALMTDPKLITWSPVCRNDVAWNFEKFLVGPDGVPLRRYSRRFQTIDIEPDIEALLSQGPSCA
Chain of Retinoic acid receptor RXR-alpha (Homo sapiens) (P19793 whole entry, looked up): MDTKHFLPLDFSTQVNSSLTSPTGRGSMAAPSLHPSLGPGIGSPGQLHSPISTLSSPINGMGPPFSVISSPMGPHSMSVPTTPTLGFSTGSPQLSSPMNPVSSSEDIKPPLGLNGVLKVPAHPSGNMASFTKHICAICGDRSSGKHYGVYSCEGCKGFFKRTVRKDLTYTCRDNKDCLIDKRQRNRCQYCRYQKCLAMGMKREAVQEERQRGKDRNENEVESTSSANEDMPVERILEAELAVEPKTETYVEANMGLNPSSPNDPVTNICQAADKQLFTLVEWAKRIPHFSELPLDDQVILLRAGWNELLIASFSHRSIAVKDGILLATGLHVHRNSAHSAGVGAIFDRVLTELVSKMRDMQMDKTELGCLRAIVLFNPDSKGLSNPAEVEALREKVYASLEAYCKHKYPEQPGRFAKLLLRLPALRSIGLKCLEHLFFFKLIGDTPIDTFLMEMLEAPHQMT
Chain of Peroxisome proliferator-activated receptor gamma (Homo sapiens) (P37231 whole entry, looked up): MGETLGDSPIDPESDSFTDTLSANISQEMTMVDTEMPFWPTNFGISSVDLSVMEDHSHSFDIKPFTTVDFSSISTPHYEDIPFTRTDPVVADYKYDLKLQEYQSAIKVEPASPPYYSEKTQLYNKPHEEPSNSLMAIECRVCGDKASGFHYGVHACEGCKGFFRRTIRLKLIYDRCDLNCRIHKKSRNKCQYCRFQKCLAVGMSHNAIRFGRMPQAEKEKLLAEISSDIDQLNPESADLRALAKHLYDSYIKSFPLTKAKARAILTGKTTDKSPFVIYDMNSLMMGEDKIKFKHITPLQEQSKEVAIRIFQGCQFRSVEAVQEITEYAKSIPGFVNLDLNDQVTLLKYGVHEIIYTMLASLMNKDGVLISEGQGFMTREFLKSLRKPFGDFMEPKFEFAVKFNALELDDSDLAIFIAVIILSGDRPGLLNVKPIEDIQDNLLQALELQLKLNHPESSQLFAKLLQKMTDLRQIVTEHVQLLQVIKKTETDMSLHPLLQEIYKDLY
Chain of Luciferin 4-monooxygenase (Photinus pyralis) (P08659 whole entry, looked up): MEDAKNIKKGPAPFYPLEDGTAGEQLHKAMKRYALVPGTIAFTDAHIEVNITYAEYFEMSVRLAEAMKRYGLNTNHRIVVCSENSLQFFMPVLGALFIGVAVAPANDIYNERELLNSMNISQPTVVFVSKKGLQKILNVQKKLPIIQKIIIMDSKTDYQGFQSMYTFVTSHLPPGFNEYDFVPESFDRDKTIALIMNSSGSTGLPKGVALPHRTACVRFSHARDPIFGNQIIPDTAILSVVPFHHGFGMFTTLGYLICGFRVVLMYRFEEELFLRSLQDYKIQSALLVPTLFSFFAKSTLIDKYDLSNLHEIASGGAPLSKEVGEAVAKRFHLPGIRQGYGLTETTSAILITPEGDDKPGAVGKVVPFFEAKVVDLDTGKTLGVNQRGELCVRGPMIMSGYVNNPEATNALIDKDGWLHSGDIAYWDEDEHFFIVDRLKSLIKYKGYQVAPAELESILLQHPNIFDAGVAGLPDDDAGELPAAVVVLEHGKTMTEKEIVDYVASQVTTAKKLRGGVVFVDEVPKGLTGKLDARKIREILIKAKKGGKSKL
Chain of Cytochrome P450 3A4 (Homo sapiens) (P08684 whole entry, looked up): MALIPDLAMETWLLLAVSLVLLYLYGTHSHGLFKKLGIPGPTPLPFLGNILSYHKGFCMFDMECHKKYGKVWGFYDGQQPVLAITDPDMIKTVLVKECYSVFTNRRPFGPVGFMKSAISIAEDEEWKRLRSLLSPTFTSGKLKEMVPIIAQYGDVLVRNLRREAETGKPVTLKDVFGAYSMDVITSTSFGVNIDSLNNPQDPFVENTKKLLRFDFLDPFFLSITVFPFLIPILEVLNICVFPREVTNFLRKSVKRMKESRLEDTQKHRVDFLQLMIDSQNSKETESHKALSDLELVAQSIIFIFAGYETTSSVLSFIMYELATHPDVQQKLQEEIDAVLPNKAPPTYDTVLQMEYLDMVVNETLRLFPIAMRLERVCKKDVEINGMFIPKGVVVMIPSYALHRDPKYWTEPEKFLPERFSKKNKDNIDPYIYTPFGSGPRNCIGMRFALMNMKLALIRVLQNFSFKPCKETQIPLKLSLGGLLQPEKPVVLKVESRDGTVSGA

For `O=C(O)c1ccccc1C(c1ccc(O)cc1)c1ccc(O)cc1`, the Potency entry in experiment [1], in experiment [6], in experiment [8], in experiment [9] and in [10] was “inactive” each time. Also, the molecule was classed as inactive in experiment [2]. Also, the max response is -15.7% and -6.86% in experiment [3]; 6.9% (inactive) and 9.98% (inactive) in experiment [4]; -7.19% (inactive) and 7.52% (inactive) in [7]. In addition, in experiment [5], the activation was 2.69% (inactive) and 0.36% (inactive).
On to `CCc1ccc(N(CC(C)C)S(=O)(=O)c2ccc(OCC3CCOCC3)c(CO)c2)cc1`, for which the Potency entry in experiment [9] and in [10] was “inactive” throughout. Moreover, the Z-AUC in experiment [11] is -1.27 (inactive); in experiment [11] (setting [21]), -0.28; in experiment [11] (measured here: PEO4 Z-AUC) it was -0.861.
Take `CCC(C)CCCCC(=O)NC(CCN)C(=O)NC(C(=O)NC(CCN)C(=O)NC1CCNC(=O)C(C(C)O)NC(=O)C(CCN)NC(=O)C(CCN)NC(=O)C(CC(C)C)NC(=O)C(Cc2ccccc2)NC(=O)C(CCN)NC1=O)C(C)O` (stereo unspecified) ({Octanoyl(6-Me)}-[Dab]T[Dab][Dab][Dab]FL[Dab][Dab]T; lactam 4-C; configuration not given here): the Potency result in experiment [1], in experiment [12], in experiment [9], in [10], in [14] and in [15] was “inactive” in each case. Further, the Potency result in experiment [16], in [17], in experiment [18], in experiment [19] and in experiment [20] was “inactive” each time. For the same molecule, in experiment [13], the activity, negative = inhibition was 12% (inactive).
Regarding `CONC(=O)c1ccccc1Nc1cc(Nc2cc(C)nn2C(C)C)ncc1Cl`, the Potency entry in [9] was “inactive”. For the same molecule, the figures for the Z-AUC in experiment [11], in [11] (setting [21]) and in experiment [11] (measured here: PEO4 Z-AUC) were 0.959 (inactive), 0.188 and 0.196, respectively.
Turning to `N=C(N)c1ccc(OCCCOc2ccc(C(=N)N)cc2Br)c(Br)c1`, the Potency result in experiment [12], in [9] and in [10] was “inactive” throughout.
As to `N[C@@H](C(=O)N[C@@H]1C(=O)N2C(C(=O)O)=C(Cl)CC[C@H]12)c1ccccc1`, the Potency entry in [9] and in experiment [10] was “inactive” each time.
On to `C/C(O)=C(\C#N)C(=O)Nc1ccc(C(F)(F)F)cc1`, for which the Potency entry in experiment [9] and in [10] was “inactive” each time. For the same molecule, the Z-AUC in [11] is -1.06 (inactive); in experiment [11] (setting [21]) it was 0.703; in experiment [11] (measured here: PEO4 Z-AUC) it was -0.074.
